Measurements: the supplement of paper PMC10849652
Targets with a hit are over-represented here; the source holds about 7,900 in all. About 0.6% of all pairs of compound and target were hits.

Each target was assayed with C1=CC=C(C=C1)C2=NC(=C(N2)C3=CC=NC=C3)C4=CC(=C(C=C4)Cl)O (assay: log2 fold change, soluble protein after heating vs DMSO (PISA); higher = thermal stabilisation; K562 cells, 10 uM, 30 min; active = over 0.2 and 3.5 SD of the protein, either way, in both replicates (recomputed)).
Summary of the method: (§1)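 K562 cells at 2×10^6 cells/mL were exposed to 10 μM compound for 30 min, then aliquots were heated for 3 min across 48°C-58°C, pooled, and extracted in PBS containing 0.5% NP-40 at 4°C. The supernatant after 21,000xg for 90 min was taken as soluble protein and measured by TMTpro 16plex LC-MS/MS with channel sums equalised. Thermal stability is reported relative to control samples, with values from duplicates. Fold changes are given on a log2 scale.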

UniProt P29083, sequence (P29083 whole entry, looked up): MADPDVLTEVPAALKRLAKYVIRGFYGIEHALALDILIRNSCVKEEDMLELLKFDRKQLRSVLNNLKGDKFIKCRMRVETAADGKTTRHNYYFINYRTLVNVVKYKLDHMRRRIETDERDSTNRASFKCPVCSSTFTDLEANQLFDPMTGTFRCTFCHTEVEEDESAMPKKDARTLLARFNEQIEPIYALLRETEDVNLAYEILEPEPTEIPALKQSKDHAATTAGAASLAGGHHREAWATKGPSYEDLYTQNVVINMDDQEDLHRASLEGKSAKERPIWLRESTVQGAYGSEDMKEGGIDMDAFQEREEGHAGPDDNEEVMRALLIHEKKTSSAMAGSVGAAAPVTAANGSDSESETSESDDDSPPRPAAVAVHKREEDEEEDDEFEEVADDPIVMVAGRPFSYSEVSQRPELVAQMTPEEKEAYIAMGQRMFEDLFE
UniProt Q9BUP3, sequence (Q9BUP3 whole entry, looked up): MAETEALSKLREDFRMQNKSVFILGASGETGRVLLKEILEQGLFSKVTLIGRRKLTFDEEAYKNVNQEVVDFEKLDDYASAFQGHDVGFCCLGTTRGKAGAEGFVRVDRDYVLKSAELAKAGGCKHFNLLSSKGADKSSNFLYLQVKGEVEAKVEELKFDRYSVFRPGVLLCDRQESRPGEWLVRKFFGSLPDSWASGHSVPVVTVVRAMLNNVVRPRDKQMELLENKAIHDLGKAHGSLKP
UniProt Q6P3S6, sequence (Q6P3S6 whole entry, looked up): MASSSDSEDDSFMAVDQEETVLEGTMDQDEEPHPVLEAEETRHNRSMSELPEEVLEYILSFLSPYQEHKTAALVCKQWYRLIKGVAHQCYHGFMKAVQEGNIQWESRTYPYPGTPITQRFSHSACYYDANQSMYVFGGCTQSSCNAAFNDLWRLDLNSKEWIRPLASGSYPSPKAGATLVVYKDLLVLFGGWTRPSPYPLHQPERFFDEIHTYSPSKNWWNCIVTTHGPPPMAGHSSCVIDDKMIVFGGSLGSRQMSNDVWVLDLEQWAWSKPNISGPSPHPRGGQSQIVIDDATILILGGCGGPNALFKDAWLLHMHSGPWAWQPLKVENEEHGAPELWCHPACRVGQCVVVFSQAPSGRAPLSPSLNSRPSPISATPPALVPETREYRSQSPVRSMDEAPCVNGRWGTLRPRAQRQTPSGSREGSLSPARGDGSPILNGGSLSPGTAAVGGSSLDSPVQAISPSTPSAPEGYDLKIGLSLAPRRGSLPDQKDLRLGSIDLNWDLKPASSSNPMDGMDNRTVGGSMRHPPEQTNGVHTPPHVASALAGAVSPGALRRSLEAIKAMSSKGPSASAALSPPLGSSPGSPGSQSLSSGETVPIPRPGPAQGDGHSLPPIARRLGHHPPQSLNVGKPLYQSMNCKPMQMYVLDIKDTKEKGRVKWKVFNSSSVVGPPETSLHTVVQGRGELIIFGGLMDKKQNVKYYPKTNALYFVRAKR
UniProt Q9ULT8, sequence (Q9ULT8 whole entry, looked up): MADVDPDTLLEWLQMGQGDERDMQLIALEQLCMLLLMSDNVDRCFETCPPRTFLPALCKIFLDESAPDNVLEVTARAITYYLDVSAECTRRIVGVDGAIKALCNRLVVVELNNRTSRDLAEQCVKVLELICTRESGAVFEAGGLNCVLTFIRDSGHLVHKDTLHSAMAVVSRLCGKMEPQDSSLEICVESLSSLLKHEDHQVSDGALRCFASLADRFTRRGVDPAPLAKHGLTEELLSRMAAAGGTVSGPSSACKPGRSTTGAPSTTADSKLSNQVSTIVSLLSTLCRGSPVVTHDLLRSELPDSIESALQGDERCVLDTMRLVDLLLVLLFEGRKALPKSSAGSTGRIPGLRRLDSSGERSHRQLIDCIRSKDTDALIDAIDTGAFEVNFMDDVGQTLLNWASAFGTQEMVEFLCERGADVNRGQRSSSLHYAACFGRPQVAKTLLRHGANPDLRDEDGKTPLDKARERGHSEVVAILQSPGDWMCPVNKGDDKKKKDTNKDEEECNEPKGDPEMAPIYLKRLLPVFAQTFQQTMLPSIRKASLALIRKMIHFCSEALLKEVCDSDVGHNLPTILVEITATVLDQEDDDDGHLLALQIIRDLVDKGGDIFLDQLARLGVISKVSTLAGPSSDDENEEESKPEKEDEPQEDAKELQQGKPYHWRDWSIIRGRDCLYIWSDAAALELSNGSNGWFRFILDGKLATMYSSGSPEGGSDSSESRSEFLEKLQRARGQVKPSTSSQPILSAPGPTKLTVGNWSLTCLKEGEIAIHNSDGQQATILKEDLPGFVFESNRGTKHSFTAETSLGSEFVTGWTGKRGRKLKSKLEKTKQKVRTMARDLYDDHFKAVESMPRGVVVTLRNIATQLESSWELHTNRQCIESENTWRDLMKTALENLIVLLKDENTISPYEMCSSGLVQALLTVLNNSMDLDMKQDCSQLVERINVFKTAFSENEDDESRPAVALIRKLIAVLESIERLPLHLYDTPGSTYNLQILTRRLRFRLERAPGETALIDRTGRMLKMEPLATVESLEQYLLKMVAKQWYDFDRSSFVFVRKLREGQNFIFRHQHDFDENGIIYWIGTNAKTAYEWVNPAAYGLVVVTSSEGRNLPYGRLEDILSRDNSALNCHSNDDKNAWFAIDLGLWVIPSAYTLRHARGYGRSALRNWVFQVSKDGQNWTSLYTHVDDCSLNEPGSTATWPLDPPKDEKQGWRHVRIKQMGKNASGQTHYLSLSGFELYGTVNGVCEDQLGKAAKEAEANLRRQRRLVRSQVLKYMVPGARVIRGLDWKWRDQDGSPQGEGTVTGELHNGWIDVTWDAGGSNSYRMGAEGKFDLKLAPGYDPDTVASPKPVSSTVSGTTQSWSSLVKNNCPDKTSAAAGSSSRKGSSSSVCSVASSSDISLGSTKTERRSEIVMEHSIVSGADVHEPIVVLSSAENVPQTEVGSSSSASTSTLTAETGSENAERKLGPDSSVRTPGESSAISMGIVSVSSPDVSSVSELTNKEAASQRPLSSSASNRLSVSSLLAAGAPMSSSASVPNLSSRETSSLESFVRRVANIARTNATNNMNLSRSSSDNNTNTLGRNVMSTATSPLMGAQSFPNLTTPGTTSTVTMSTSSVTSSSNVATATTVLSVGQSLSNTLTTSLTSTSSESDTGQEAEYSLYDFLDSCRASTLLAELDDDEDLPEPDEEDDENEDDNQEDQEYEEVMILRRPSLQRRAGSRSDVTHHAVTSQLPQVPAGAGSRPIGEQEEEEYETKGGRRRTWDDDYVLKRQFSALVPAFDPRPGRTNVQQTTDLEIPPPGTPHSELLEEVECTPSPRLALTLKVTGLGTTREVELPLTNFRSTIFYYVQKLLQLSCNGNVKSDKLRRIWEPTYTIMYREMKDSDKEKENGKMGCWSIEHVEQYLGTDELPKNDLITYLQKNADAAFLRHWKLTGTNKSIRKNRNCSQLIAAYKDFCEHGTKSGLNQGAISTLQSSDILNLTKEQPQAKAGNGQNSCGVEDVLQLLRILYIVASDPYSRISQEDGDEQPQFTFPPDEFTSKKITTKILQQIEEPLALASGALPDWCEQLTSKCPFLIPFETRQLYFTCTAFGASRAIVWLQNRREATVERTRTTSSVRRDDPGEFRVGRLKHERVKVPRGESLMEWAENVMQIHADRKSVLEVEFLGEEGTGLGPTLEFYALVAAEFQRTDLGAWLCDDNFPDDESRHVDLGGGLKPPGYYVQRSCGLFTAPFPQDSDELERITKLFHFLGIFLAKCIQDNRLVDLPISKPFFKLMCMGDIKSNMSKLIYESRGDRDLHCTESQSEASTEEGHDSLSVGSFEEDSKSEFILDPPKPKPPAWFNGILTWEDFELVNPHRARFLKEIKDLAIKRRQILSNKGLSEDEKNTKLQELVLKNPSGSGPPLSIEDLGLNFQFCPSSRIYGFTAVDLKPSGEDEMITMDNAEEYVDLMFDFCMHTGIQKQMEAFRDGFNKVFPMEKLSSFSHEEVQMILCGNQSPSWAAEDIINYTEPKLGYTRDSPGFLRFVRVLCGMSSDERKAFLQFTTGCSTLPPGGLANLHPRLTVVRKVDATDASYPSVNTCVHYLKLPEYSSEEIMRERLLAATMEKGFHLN
UniProt P52597, sequence (P52597 whole entry, looked up): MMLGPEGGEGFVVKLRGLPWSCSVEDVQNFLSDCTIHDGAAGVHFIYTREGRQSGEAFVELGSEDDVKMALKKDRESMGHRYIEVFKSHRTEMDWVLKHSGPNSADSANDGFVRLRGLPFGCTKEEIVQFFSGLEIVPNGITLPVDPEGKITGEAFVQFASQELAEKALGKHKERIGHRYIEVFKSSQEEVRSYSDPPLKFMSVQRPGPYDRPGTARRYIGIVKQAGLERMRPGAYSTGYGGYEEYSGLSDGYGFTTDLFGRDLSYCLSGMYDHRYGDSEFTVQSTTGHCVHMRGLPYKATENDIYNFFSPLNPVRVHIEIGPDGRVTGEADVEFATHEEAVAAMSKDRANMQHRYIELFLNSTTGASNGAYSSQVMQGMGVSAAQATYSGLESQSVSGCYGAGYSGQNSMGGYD
UniProt Q49A26, sequence (Q49A26 whole entry, looked up): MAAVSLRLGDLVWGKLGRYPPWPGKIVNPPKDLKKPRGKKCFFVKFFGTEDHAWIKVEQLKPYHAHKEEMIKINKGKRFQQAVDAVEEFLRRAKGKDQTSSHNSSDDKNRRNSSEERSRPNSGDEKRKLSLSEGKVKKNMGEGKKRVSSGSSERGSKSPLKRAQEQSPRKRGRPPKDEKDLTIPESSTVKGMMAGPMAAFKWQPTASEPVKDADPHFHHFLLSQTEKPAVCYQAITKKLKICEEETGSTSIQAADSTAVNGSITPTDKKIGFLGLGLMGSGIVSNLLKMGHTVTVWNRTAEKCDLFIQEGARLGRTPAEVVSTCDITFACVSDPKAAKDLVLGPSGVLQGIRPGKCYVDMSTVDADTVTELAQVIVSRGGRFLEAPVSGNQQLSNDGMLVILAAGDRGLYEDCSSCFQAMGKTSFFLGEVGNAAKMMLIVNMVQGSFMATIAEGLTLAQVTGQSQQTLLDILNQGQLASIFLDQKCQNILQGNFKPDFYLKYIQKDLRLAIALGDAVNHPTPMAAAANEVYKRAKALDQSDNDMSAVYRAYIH
UniProt P63218, sequence (P63218 whole entry, looked up): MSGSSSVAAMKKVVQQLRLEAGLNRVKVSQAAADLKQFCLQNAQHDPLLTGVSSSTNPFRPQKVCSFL

log2 fold change, inactive:
HMGB3 (UniProt O15347) 0.095, HNRNPUL1 (UniProt Q9BUJ2) 0.004, FANCD2 isoform 1 (UniProt Q9BXW9) 0, HOOK3 (UniProt Q86VS8) -0.002, HECTD1 (UniProt Q9ULT8) -0.038, HDGFL2 (UniProt Q7Z4V5) -0.01, GTF2E1 (UniProt P29083) 0.025, IFI30 (UniProt P13284) 0.067, GSK3B isoform 2 (UniProt P49841) 0.095, GIGYF2 (UniProt Q6Y7W6) 0.009, GPAT4 (UniProt Q86UL3) -0.01, HTATIP2 isoform 3 (UniProt Q9BUP3) 0.012, H2AZ1 (UniProt P0C0S5) -0.189, IFRD2 isoform 2 (UniProt Q12894) -0.051, GEMIN5 (UniProt Q8TEQ6) 0.01, HIC2 (UniProt Q96JB3) 0.012, GTF2B (UniProt Q00403) -0.033, IDH3A (UniProt P50213) -0.03, HNRNPF (UniProt P52597) 0.079, GAGE12F (UniProt P0CL80) -0.007, GDE1 (UniProt Q9NZC3) -0.029, GLB1 (UniProt P16278) 0.013, FASTKD1 (UniProt Q53R41) 0.281, GALNT4 (UniProt Q8N4A0) -0.012, HHEX (UniProt Q03014) -0.044, HPCAL1 (UniProt P37235) -0.063, GNG5 (UniProt P63218) 0.072, GLYR1 (UniProt Q49A26) -0.021, HLTF (UniProt Q14527) -0.009, GTF2E2 (UniProt P29084) -0.002, HADHB (UniProt P55084) 0.04, HBZ (UniProt P02008) 0.118, FBXO42 (UniProt Q6P3S6) 0.051, GALNT11 (UniProt Q8NCW6) -0.034, GNB2 (UniProt P62879) -0.003

Each target was assayed with C1=CC=C2C(=C1)C3=NNC4=CC=CC(=C43)C2=O in the same assay as above.
Summary of the method: as §1

log2 fold change, inactive:
HMGB3 (UniProt O15347) -0.006, HNRNPUL1 (UniProt Q9BUJ2) 0.014, FANCD2 isoform 1 (UniProt Q9BXW9) -0.012, HOOK3 (UniProt Q86VS8) -0.036, HECTD1 (UniProt Q9ULT8) -0.035, HDGFL2 (UniProt Q7Z4V5) -0.046, GTF2E1 (UniProt P29083) 0.039, IFI30 (UniProt P13284) 0.009, GSK3B isoform 2 (UniProt P49841) 0.091, GIGYF2 (UniProt Q6Y7W6) 0.025, GPAT4 (UniProt Q86UL3) 0.032, HTATIP2 isoform 3 (UniProt Q9BUP3) 0.033, H2AZ1 (UniProt P0C0S5) 0.036, IFRD2 isoform 2 (UniProt Q12894) 0.118, GEMIN5 (UniProt Q8TEQ6) 0.01, HIC2 (UniProt Q96JB3) -0.266, GTF2B (UniProt Q00403) 0.01, IDH3A (UniProt P50213) 0.024, HNRNPF (UniProt P52597) 0.003, GAGE12F (UniProt P0CL80) 0.011, GDE1 (UniProt Q9NZC3) -0.023, GLB1 (UniProt P16278) -0.011, FASTKD1 (UniProt Q53R41) 0.093, GALNT4 (UniProt Q8N4A0) 0.008, HHEX (UniProt Q03014) 0.037, HPCAL1 (UniProt P37235) 0.002, GNG5 (UniProt P63218) 0.038, GLYR1 (UniProt Q49A26) -0.034, HLTF (UniProt Q14527) 0.044, GTF2E2 (UniProt P29084) 0.03, HADHB (UniProt P55084) 0.259, HBZ (UniProt P02008) 0.017, FBXO42 (UniProt Q6P3S6) -0.006, GALNT11 (UniProt Q8NCW6) 0.043, GNB2 (UniProt P62879) 0.008
